Rows were chosen to be rich in hits. Some 3.6% of all compounds tested hit in one or more screens of this group.
mHTT CaM bind: mutant huntingtin-calmodulin interaction inhibitors – biochemical, AlphaScreen, primary screen; AlphaScreen His-mHTT/GST-CaM binding, luminescence; AID 1671202, 2021; inhibition, % at 15 µM; 190,000 compounds, 3.6% hits;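 note: 0% = both proteins with DMSO and 100% = one protein alone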
Pf apPOL inh: Pf-apPOL inhibitors, biochemical, fluorescence; Recombinant Pf-apPOL, molecular beacon fluorescence, 1.5 h; AID 1794808, 2022; inhibition, % at 10 µM; 210,000 compounds, 0.25% hits; Plasmodium falciparum apicoplast DNA polymerase (apPOL)
Starred values were filed as active, the others as inactive; i = inactive; · = no result shown; ! = a repeat was not active. Cut-off read from the data, not from the text of the source: active = inhibition above about 50%; inactive = the rest.

SMILES	mHTT CaM bind	Pf apPOL inh
COc1cc(OC)cc(C(=O)N2CCC(c3noc(-c4ccccc4OC)n3)CC2)c1	8	-2
CSc1ccccc1NC(=O)c1ccc(-n2ccnc2)nn1	31	-4
Nc1ncc(Br)cn1	·	-3
CCN(CC)C(=O)CC(c1ccc(N(C)C)cc1)c1c(OC)cc(OC)c2c(-c3ccccc3)cc(=O)oc12 (configuration not stated)	3	1
CCOc1ccc(Sc2cc(C(=O)NCc3ccccn3)c3ccccc3n2)cc1	45	-22
CCn1c(N2CCC(C(=O)N3CCN(c4ccc(F)cc4)CC3)CC2)cc(=O)n(C)c1=O	70*	4
NC(=O)C1COc2ccccc2O1 (configuration not stated)	-4	0
Cc1cc(Br)ccc1OCC(=O)NCc1ccncc1	-4	-1
CN(C)CCNC(=O)C12CC3CC(C1)CC(c1ccccc1)(C3)C2	14	-2
COc1cc(/C=C/c2ccc3cccc(O)c3n2)c(Br)cc1O	48	-8
CC(C)c1ccc(/C=C2\Sc3ccccc3C2=O)cc1[N+](=O)[O-]	40	-2
O=C(Nc1c2c(nn1-c1ccc(F)cc1)CS(=O)(=O)C2)c1cccs1	3	-4
Cc1ccccc1CNC(=O)C1(C)CCCN(S(=O)(=O)c2cccc(Cl)c2C)C1 (configuration not stated)	61*	-3
Cc1cc(C)c(-n2c(O)c(C=C3C=Nc4ccccc43)c(=O)[nH]c2=O)c(C)c1	100*	2
O=C(O)c1ccc(-n2ncc(N3CCCCC3)c(Cl)c2=O)cc1	-4	2
CN(C)Cc1c(O)ccc2c(-c3ccccc3)cc(=O)oc12	1	0
Cc1nc2ccc(Br)cc2c(=O)n1-c1cc(C(F)(F)F)ccc1N1CCOCC1	·	-3
Cc1cc(C)cc(C(=O)N2CCC(n3c(-c4ccco4)nc4cccnc43)C2)c1 (configuration not stated)	18	-4
Cn1nc(C(=O)NCc2ccc(Cl)cc2)c2c1CCN(C(=O)C1CC1)C2	83*	-6
CCNc1cc(N2CCCC(CCC(=O)N(C)CCc3ccccn3)C2)ncn1 (configuration not stated)	1	0
O=C1NC(=O)/C(=C/c2ccc(-c3cc([N+](=O)[O-])ccc3Cl)o2)S1	9	-1
O=C(NC1=NCCS1)c1ccc2nc(-c3ccco3)c(-c3ccco3)nc2c1	72*	-4
COCOCCn1cc(CN2CCS(=O)(=O)N(Cc3ccc(-c4ccc(Cl)c(Cl)c4)cc3)C(C)C2=O)nn1 (configuration not stated)	99*	-6
CCOc1cc(C2C(C#N)=C(N)OC3=C2C(=O)CC(C)(C)C3)ccc1O (configuration not stated)	0	-8
Cc1ccn2c(-c3csc(Nc4ncccn4)n3)c(C)nc2c1	0	-3
SMILES	mHTT CaM bind	Pf apPOL inh
CCOc1ccc(Nc2ncnc3sc(C)c(C)c23)cc1	-3	-4
O=c1ccc(-c2noc(-c3cccnc3)n2)c[nH]1	-5	7
CCOc1ccc(C2NC(=O)NC(C)=C2C(=O)Nc2cccc(C)c2C)cc1 (configuration not stated)	2	-7
O=[N+]([O-])c1ccc2c(N=Nc3ccc4ccccc4c3O)c(O)cc(S(=O)(=O)O)c2c1	100*	·
O=C(Nc1nc2nccc(-c3ccccc3)n2n1)c1ccc(Cl)cc1	0	9
COc1cc(-c2csc(C)n2)ccc1O	-4	0
COc1cc(C)nc(Oc2ccc(=O)[nH]n2)n1	-7	-8
COCCCNC(=O)C1CCN(c2cnn(Cc3ccccc3)c(=O)c2)CC1	-2	-1
O=C(C[C@H]1C(=O)N(Cc2ccccc2)C[C@@H]1Cc1ccccc1)Nc1ccc(Br)cc1	52*	0
O=C(Nc1cccc(F)c1)N1CCn2cccc2C1Cc1ccccc1 (configuration not stated)	6	-1
COc1ccc(-c2nc3n(n2)C(c2ccc(OC)c(OC)c2)C2=C(CCCC2=O)N3)cc1 (configuration not stated)	16	-1
N#Cc1c(SCCN2CCOCC2)sc2c(=O)[nH]c(=O)[nH]c12	-8	·
Cc1ccc(NS(=O)(=O)c2cn(C)c3ncccc23)cc1	67*	80*
O=C(CN1N=NC2C(=O)N(c3ccc(F)cc3)C(=O)C21)Nc1cccc(Cl)c1 (configuration not stated)	2	-2
CCOC(=O)C(=O)N1CCN(c2ncnc3c2nnn3C)CC1	-14	-3
CC(=O)Nc1nc2cc3sc(NC(C)=O)nc3cc2s1	-6	53*!
Fc1cccc(Cl)c1CSc1nnc(SCc2c(F)cccc2Cl)s1	·	-4
Cc1cccc(-c2noc(C3CCCN3C(=O)COc3ccccc3)n2)c1 (configuration not stated)	24	0
COc1ccc(-c2nc3ccccc3[nH]2)cc1	10	-4
CCC[C@H]1[C@@H](OC(=O)N2CCN(c3ccccc3)CC2)CC[C@@]23CCCN2C(=O)CCC[C@@H]13	99*	-5
O=C(C1CCCN(c2nccc3sccc23)C1)N1CCN(c2ccc(F)cc2)CC1 (configuration not stated)	95*	-17
O=C(NCc1ccccc1)N1CC2CCCN2c2ccccc21 (configuration not stated)	83*	0
COc1cc(OC)c2c(-c3ccccc3)cc(=O)oc2c1C(CCN1CCN(c2ccccc2)CC1)c1ccc(N(C)C)cc1 (configuration not stated)	69*	-6
CN(C)CCNC(=O)COc1ccc(C23CC4CC(CC(C4)C2)C3)cc1	95*	-3
COc1ccc(Cl)cc1Nc1nc(-c2ccccn2)cs1	56*	0
SMILES	mHTT CaM bind	Pf apPOL inh
COCCn1cc2c3c(cccc31)CN(C(=O)Cc1ccccc1Cl)CC2	71*	-1
Cc1ccccc1CN1C(=O)/C(=C/C(=O)NCCc2ccccc2)Sc2ccccc21	51*	-16
c1ccc(-c2ccc3ccccc3n2)nc1	-1	·
O=c1oc2c3c(ccc2c2c1CCC2)OCN(c1ccc(F)cc1)C3	19	-3
O=C(c1csc(-c2ccncc2)n1)N1CCC(N2CCCCC2)CC1	-11	-2
CN1CCCc2cc(C(CNC(=O)Cc3cccs3)N3CCOCC3)ccc21 (configuration not stated)	29	-17
O=C(OCC1OC(O)C(O)(COC(=O)c2cc(O)c(O)c(O)c2)C1O)c1cc(O)c(O)c(O)c1 (configuration not stated)	·	64*
COc1ccc(NC(=O)C2C(C=C(Cl)Cl)C2(C)C)cc1 (configuration not stated)	-36	-6
O=C(Nc1ccc(NC(=O)c2ccc(Br)o2)cc1)c1ccccc1	4	-3
Cc1c(NC(=O)c2ccccc2I)cccc1-c1nc2ccccc2o1	-1	-3
O=[N+]([O-])c1cccc(C=Nc2cccc(O)c2)c1O	74*	-3
CC1C=CCC2C(=O)N(c3ccc(F)c(Cl)c3)C(=O)C12 (configuration not stated)	-5	5
N=c1c(C(=O)NCc2cccnc2)cc2c(=O)n3ccccc3nc2n1C1CCCCC1	-1	1
O=S(=O)(NCC(c1ccsc1)N1CCOCC1)c1cccs1 (configuration not stated)	-23	-3
